Laboratory results published in PMC9574860, “Chemical Toolkit for PARK7: Potent, Selective, and High-Throughput” (Journal of Medicinal Chemistry, 2022).
Hit rate of the full screen: of about 7,900 compounds, about 400 (5.1%) showed an effect of 50% or more. Shown is part of a subset that was picked to be rich in strong results.

target: Parkinson's disease protein 7 (PARK7/DJ1) (human, UniProt Q99497); experiment: primary screen, percent inhibition; read as competition with a fluorescent probe by fluorescence polarization; higher = more effect of the substance; conditions: 100 µM
Procedure, shortened: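 Fluorescence-polarization probe displacement (JYQ-107, 20 nM final, 2 h) after 2 h preincubation of PARK7 (0.2 μM final) with each fragment at 100 μM final. Read-out ex/em 480/520 nm; remaining activity derived from FP signal loss relative to reference controls.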

Chain of Parkinson's disease protein 7 (PARK7/DJ1) (Q99497 whole entry, looked up, the tested form may be a part): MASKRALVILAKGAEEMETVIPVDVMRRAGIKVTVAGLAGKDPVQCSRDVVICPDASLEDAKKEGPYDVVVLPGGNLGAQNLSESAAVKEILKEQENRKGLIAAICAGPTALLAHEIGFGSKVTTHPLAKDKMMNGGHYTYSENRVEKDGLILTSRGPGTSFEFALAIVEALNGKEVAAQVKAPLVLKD

SMILES | Inhibition % [%]
O=C(CCl)Nc1ccc(F)cc1Cl | 13.8
C=CS(=O)(=O)c1cccc(C#N)c1 | 6.17
N#Cc1cc(N)c2ccccc2n1 | 10.9
O=C(CCl)Nc1ccc(Cl)c(Cl)c1 | 63
CC(c1ccc(Cl)cc1)N(C)C(=O)CCl (stereo not drawn) | 98
Cc1noc2ncc(S(=O)(=O)OCC(F)(F)F)cc12 | 18.2
Nc1cccc(OC2CC(=O)N2)c1 (stereo not drawn) | 18.6
CN(C)C(=O)Sc1cnc2nccn2c1 | 3.18
O=C(C=Cc1cnc2ccccc2n1)N1CCCCC1 | 9.55
C=CC(=O)N1CCNC(=O)C1 | 11.3
CC1(C)OB(c2c(Cl)cccc2Cl)OC1(C)C | 1.49
COC(=O)c1ccc(C)c(NC(=O)CCl)c1 | 3.25
Cc1cc(C)nc(S(=O)(=O)F)n1 | 55.9
O=C(CCl)c1ccns1 | 95.1
CN(Cc1cccc(F)c1)C(=O)CCl | 44.5
NC(=O)c1csc(C(=O)CCl)c1 | 101
Cc1cc(C(=O)CCl)c(C)n1CC(N)=O | 4.29
O=C(CCl)N(Cc1ccco1)c1ccccc1 | 17.8
N#CC(=Cc1ccc(O)c(O)c1)c1ccccn1 | 3.18
CN(Cc1ccccc1Cl)C(=O)n1ccnc1 | 2.68
O=C(CCl)NCc1cccc(NC(=O)C2CC2)c1 | 11.4
C=CC(=O)N1CCCC(n2ccc(C(=O)NC)n2)C1 (stereo not drawn) | 8.31
C=CC(=O)NC(c1ccco1)C(C)(C)C (stereo not drawn) | 7.05
CC1CC1C(=O)N1CCC(CS(=O)(=O)F)C1 (stereo not drawn) | 96.8
O=C(CCc1ccc(S(=O)(=O)F)cc1)N1CCCCC1 | 12.4

SMILES | Inhibition % [%]
CC1(C)OB(c2cccc(Cl)c2)OC1(C)C | -3.11
Cc1nn(C)c(C)c1C1CCCN1C1CCOC1=O (stereo not drawn) | 4.25
CC1(C)OB(c2cc(Cl)ccc2N)OC1(C)C | 13.4
Cc1cc(C#N)nc(NC2CCCCCC2)n1 | 2.75
OB(O)c1cccc2c1OCCC2 | 4.89
N#Cc1ncn(CC2CCCO2)n1 (stereo not drawn) | 1.91
Cc1ccc(Sc2ccc(NC(=O)CCl)cc2)cc1C | 34.5
C=CC(=O)N1CCc2cc(F)ccc2C1 | 10.6
COC(=O)c1cccc(S(=O)(=O)F)n1 | 7.02
C=CC(=O)N1CCCC2(CCCOC2)C1 (stereo not drawn) | 11.3
Cc1cccc(OCC(=O)Nc2ccc(S(=O)(=O)F)cc2)c1 | 9.17
Cc1cc(C)cc(NC(=O)CN2CCSC2=O)c1 | 5
O=C(C1CCOCC1)N1CCC(S(=O)(=O)F)CC1 | 30.7
CC1CCN(C(=O)C=Cc2cn(C)c(=O)n(C)c2=O)CC1 | 10.9
CN(CC(=O)Nc1ccccc1C(F)(F)F)C(=O)CCl | 17.5
N#CC(=Cc1ccc(-c2ccc(Cl)cc2Cl)o1)C(N)=O | 3.17
C=CC(=O)N1CCCN(CC2CCCO2)CC1 (stereo not drawn) | 13.1
Cc1nc(C#N)[nH]c1C | 3.54
C=CC(=O)NC1COc2cc(F)cc(F)c21 (stereo not drawn) | 3.21
Cc1cc(C)nc(C#N)c1 | 9.14
Cc1nnc(S)c(C#N)c1C | 53.3
COc1ccc(C(=O)CCl)cc1F | 91.7
CC1CC(Sc2nncn2-c2ccccc2F)C(=O)O1 (stereo not drawn) | 0.0122
CN(C)S(=O)(=O)c1ccc(NC(=O)CCl)cc1 | 84.2
CC1(C)OB(c2ccc(N)c(O)c2)OC1(C)C | 92.7

SMILES | Inhibition % [%]
Cc1cc(C)cc(OC(=O)N2CCOCC2)c1 | 6.2
C=CC(=O)NC1C2Cc3ccccc3C21 (stereo not drawn) | 11.1
Cn1cc(NS(=O)(=O)c2ccc(S(=O)(=O)F)cc2)cn1 | 33
CC1CC1C(=O)N1CCC(S(=O)(=O)F)CC1 (stereo not drawn) | 72.2
CC(=O)Nc1ccc(NC2SC(=O)NC2=O)cc1 (stereo not drawn) | 66.6
Cc1ccc(C=CS(=O)(=O)Nc2cc(C)nn2C)cc1 | 20
C=CC(=O)N1CCC(c2ccc(C)nc2)CC1 | 4.08
CC(CC(O)c1ccccc1)NC(=O)c1cccnc1S (stereo not drawn) | 5.61
CC(C)C(=O)Nc1ccc(C(=O)CCl)cc1 | 2.39
O=C(c1cccc(S(=O)(=O)F)c1)N1CCCn2ncc(C3CC3)c21 | 6.74
CCn1cc(S(=O)(=O)Oc2cccc(F)c2)nc1C | 3.67
O=C(O)C=CC(=O)Nc1ccc(F)c(Cl)c1 | 8.72
Sc1nncc2ccccc12 | 8.48
N#Cc1nc(-c2ccco2)oc1N1CCN(C(=O)CCl)CC1 | 51.4
COc1ccc(NC(=O)CCl)c([N+](=O)[O-])c1 | 10.4
CC(=O)Nc1cccc2c1CCN(C1CC(C)OC1=O)C2 (stereo not drawn) | 1.86
Cc1conc1NS(=O)(=O)c1ccc(S(=O)(=O)F)cc1 | 27
Cc1ccc(C)c(Cn2cnc(C#N)n2)c1 | 2.61
CCc1ccc(B2OC(C)(C)C(C)(C)O2)n1C(=O)OC(C)(C)C | 5.89
COc1ccc(S(=O)(=O)N(C)C)cc1NC(=O)CCl | 20.4
C=CC(=O)N1CCC(S(=O)(=O)NC(C)C)C1 (stereo not drawn) | 7.14
Cn1c(=O)[nH]c2ccc(B3OC(C)(C)C(C)(C)O3)cc21 | 0.0918
COC(=O)c1ccccc1N(C)C(=O)CCl | 6.59
O=C(CCl)Nc1ccc(SC(F)F)cc1 | 100
Cc1cccc(NC(=O)NC2C(=O)OCC2(C)C)n1 (stereo not drawn) | 7.98

SMILES | Inhibition % [%]
N#Cc1ccc(Cl)cn1 | 8.27
N#Cc1nncn1CC(=O)Nc1ccc(C(F)(F)F)cc1 | 26.2
COc1ccc(N2CCN(C(=O)CCl)CC2)cc1 | 28.8
COCc1cccnc1C#N | 2.34
CC(C)N1CCOC(CCl)C1 (stereo not drawn) | 5.12
O=C(O)CCN1C(=O)CSC1=O | 13
C=CC(=O)N1CC(c2ccccc2)C1 | 12.4
O=C(CCl)N1CCCCCC1 | 14.9
O=c1[nH]c(-c2ccc(S(=O)(=O)F)cc2)nc2ccccc12 | 13
CC1(C)OB(c2cc(CN3CCCC3)ccc2F)OC1(C)C | 3.85
C=CC(=O)N1CCC(C#N)(COC)CC1 | 5.2
N#CC(=Cc1cc2cc(F)ccc2o1)C(N)=O | 6.05
C=C(C)c1nc(C#N)c(NCc2ccccc2)o1 | 9.08
O=C(CCl)N1N=C(c2ccco2)CC1c1cccs1 (stereo not drawn) | 12.6
CSc1ccc(C(=O)CCl)cc1 | 89.6
O=C(CCl)Nc1ccc(S(=O)(=O)C(F)F)cc1 | 65.8
O=C(CCl)N1CCN(S(=O)(=O)c2ccccc2)CC1 | 8.48
COc1ccc(F)cc1S(=O)(=O)n1ccnc1C | 3.76
Cl.O=S(=O)(F)CCC1CCCCN1 (stereo not drawn) | 1.97
C=CC(=O)N1CCOC(c2ccccc2)C1 (stereo not drawn) | 4.98
Cc1nccn1CC1CCCN1c1ccc(C#N)nc1 (stereo not drawn) | 0.293
O=C(CCl)NCc1ccc(F)cc1C(F)(F)F | 13.5
O=C(CCl)Nc1cccc2ncccc12 | 40.3
O=C(NNS(=O)(=O)c1ccc(S(=O)(=O)F)cc1)C1CCC1 | 10.2
COc1cccc(CN(C)C(=O)CCl)c1OC | 74.5

SMILES | Inhibition % [%]
CS(=O)(=O)Nc1ccc(C(=O)CCl)cc1 | 75.1
C=CC(=O)N1CCC(c2ccco2)CC1 | 8.73
N#CC(=Cc1ccccc1)C(=O)O | 0.493
O=S(=O)(C=Cc1ccccc1)NC1CCCn2ncnc21 (stereo not drawn) | 12.3
COc1ccc(Cl)cc1C(=O)NNC(=O)CCl | 29.8
CCc1nccn1S(=O)(=O)c1ccc(Cl)c(C)c1 | 1.29
Cc1ccc(CN(C)C(=O)CCl)c(C)c1 | 65.7
NS(=O)(=O)c1ccc(CCNC(=O)CCl)cc1 | 17.2
C=CC(=O)NCc1coc2ccccc12 | 7.72
CC(c1ccccc1)N(C)C(=O)CCl (stereo not drawn) | 98.5
Cc1oc(C(=O)O)cc1C(=O)CCl | 92.2
Cc1cccc(NC2C=CS(=O)(=O)C2)c1 (stereo not drawn) | 7.19
CC1(C)OB(c2ccc3c(c2)NC(=O)C3)OC1(C)C | 27.3
C=CC(=O)N1CCC(NC(=O)c2oc(C)cc2C)CC1 | 3.91
C=CC(=O)N1CCN(c2ncnc3sc(C)cc23)CC1 | 0.554
N#CC(=Cc1ccncc1)C(=O)Nc1cccc(Cl)c1 | 10.5
C=CC(=O)NC1CCc2cn(C(C)C)nc2C1 (stereo not drawn) | 11.9
O=c1c2ccccc2ncn1CCS(=O)(=O)F | 14.1
Cc1noc(C)c1CNC(=O)CCl | 46.7
N#CCCN(C(=O)CCl)c1ccccc1F | 33.7
COc1cccc(CN(C)C(=O)CCl)c1 | 76.7
Cc1ccc(NC(=O)CCl)cc1Br | 75
C=CC(=O)N1CCN(CCc2ccc(F)cc2)CC1 | 8.07
